Results: PMC5540273 (PLoS ONE, 2017)
Read-outs that look alike come from different tables or passages of the source.

What was measured:
PRKG1 = settings: n = 1
PRKX = settings: n = 1
ROCK2 = settings: n = 1
PRKD3 = settings: concentration: 1 μM, replicates: in singlicate; n = 1
PRKG2 = settings: concentration: 1 μM, replicates: in singlicate; n = 1
PRKR = test system: T1, PRKR; settings: concentration: 1 μM, replicates: in singlicate; n = 1
T1 construct: gene EIF2AK2

PRP4 = settings: concentration: 1 μM, replicates: in singlicate; n = 1
PYK2 = test system: T2, PYK2; settings: concentration: 1 μM, replicates: in singlicate; n = 1
T2 construct: gene PTK2B

QSK = settings: concentration: 1 μM, replicates: in singlicate; n = 1
RAF1 = settings: concentration: 1 μM, replicates: in singlicate; n = 1
RET = settings: concentration: 1 μM, replicates: in singlicate; n = 1
RIOK1 = settings: concentration: 1 μM, replicates: in singlicate; n = 1
RIOK2 = settings: concentration: 1 μM, replicates: in singlicate; n = 1
RIOK3 = settings: concentration: 1 μM, replicates: in singlicate; n = 1
RIPK1 = settings: concentration: 1 μM, replicates: in singlicate; n = 1
RIPK2 = settings: concentration: 1 μM, replicates: in singlicate; n = 1
RIPK4 = settings: concentration: 1 μM, replicates: in singlicate; n = 1
RIPK5 = settings: concentration: 1 μM, replicates: in singlicate; n = 1
ROCK1 = settings: concentration: 1 μM, replicates: in singlicate; n = 1
ROS1 = settings: concentration: 1 μM, replicates: in singlicate; n = 1
[1] = concentration: 1 μM, replicates: in singlicate
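Further: KINOMEscan kinase panel screen.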

CCn1c(-c2nonc2N)nc2c(C#CC(C)(C)O)ncc(OCCCCN)c21.O=C(O)C(F)(F)F.O=C(O)C(F)(F)F [GSK507274]
%Inh (PRKG1; 1 µM): 64% | %Inh (PRKX; 1 µM): 94.1% | %Inh (ROCK2; 1 µM): 95.3%

COC(=O)Nc1nc2ccc(Oc3ccc(NC(=O)Nc4cc(C(F)(F)F)ccc4F)cc3)cc2n1C.Cl [GW692089]
%Inh (PRKD3): 5% | %Inh (PRKG1; [1]): 14% | %Inh (PRKG2): 5% | %Inh (PRKR): 0% | %Inh (PRKX; [1]): 0% | %Inh (PRP4): 58% | %Inh (PYK2): 0% | %Inh (QSK): 0% | %Inh (RAF1): 85% | %Inh (RET): 99.5% | %Inh (RIOK1): 0% | %Inh (RIOK2): 0% | %Inh (RIOK3): 0% | %Inh (RIPK1): 39% | %Inh (RIPK2): 29% | %Inh (RIPK4): 0% | %Inh (RIPK5): 0% | %Inh (ROCK1): 34% | %Inh (ROCK2; [1]): 39% | %Inh (ROS1): 28%

O=C(Nc1ccccc1F)NC1CCN(c2ccnc(Nc3ccc(F)cc3)n2)CC1 [GSK1379800]
%Inh (PRKD3): 0% | %Inh (PRKG1; [1]): 15% | %Inh (PRKG2): 0% | %Inh (PRKR): 0% | %Inh (PRKX; [1]): 7% | %Inh (PRP4): 45% | %Inh (PYK2): 0% | %Inh (QSK): 1% | %Inh (RAF1): 16% | %Inh (RET): 4% | %Inh (RIOK1): 58% | %Inh (RIOK2): 0% | %Inh (RIOK3): 43% | %Inh (RIPK1): 26% | %Inh (RIPK2): 0% | %Inh (RIPK4): 16% | %Inh (RIPK5): 0% | %Inh (ROCK1): 10% | %Inh (ROCK2; [1]): 31% | %Inh (ROS1): 0%

Cc1ccc(C(=O)N2CC[C@@H](O)C2)cc1-n1c(C)cc(OCc2ccc(F)cc2F)c(Br)c1=O
%Inh (PRKD3): 7% | %Inh (PRKG1; [1]): 6% | %Inh (PRKG2): 0% | %Inh (PRKR): 0% | %Inh (PRKX; [1]): 0% | %Inh (PRP4): 20% | %Inh (PYK2): 2% | %Inh (QSK): 0% | %Inh (RAF1): 25% | %Inh (RET): 10% | %Inh (RIOK1): 12% | %Inh (RIOK2): 0% | %Inh (RIOK3): 29% | %Inh (RIPK1): 0% | %Inh (RIPK2): 46% | %Inh (RIPK4): 0% | %Inh (RIPK5): 0% | %Inh (ROCK1): 0% | %Inh (ROCK2; [1]): 0% | %Inh (ROS1): 0%

COc1cc(Nc2nccc(-c3c(-c4cccc(NC(=O)c5c(F)cccc5F)c4)nn4ncccc34)n2)cc(OC)c1OC [GSK327238]
%Inh (PRKD3): 0% | %Inh (PRKG1; [1]): 24% | %Inh (PRKG2): 15% | %Inh (PRKR): 22% | %Inh (PRKX; [1]): 0% | %Inh (PRP4): 0% | %Inh (PYK2): 72% | %Inh (QSK): 17% | %Inh (RAF1): 97.2% | %Inh (RET): 99.7% | %Inh (RIOK1): 20% | %Inh (RIOK2): 5% | %Inh (RIOK3): 24% | %Inh (RIPK1): 16% | %Inh (RIPK2): 99.4% | %Inh (RIPK4): 4% | %Inh (RIPK5): 0% | %Inh (ROCK1): 12% | %Inh (ROCK2; [1]): 14% | %Inh (ROS1): 75%

c1ccc(-c2n[nH]cc2Nc2ccnc3ccccc23)nc1 [GW694077]
%Inh (PRKD3): 100% | %Inh (PRKG1; [1]): 5% | %Inh (PRKG2): 0% | %Inh (PRKR): 16% | %Inh (PRKX; [1]): 0% | %Inh (PRP4): 89% | %Inh (PYK2): 0% | %Inh (QSK): 0% | %Inh (RAF1): 7% | %Inh (RET): 0% | %Inh (RIOK1): 99.2% | %Inh (RIOK2): 86% | %Inh (RIOK3): 100% | %Inh (RIPK1): 0% | %Inh (RIPK2): 11% | %Inh (RIPK4): 96.4% | %Inh (RIPK5): 85% | %Inh (ROCK1): 98.2% | %Inh (ROCK2; [1]): 97.8% | %Inh (ROS1): 9%

Cl.c1ccc(-c2ccc3c(Nc4ccc5[nH]ncc5c4)ccnc3c2)nc1 [GW440137]
%Inh (PRKD3): 17% | %Inh (PRKG1; [1]): 0% | %Inh (PRKG2): 0% | %Inh (PRKR): 0% | %Inh (PRKX; [1]): 19% | %Inh (PRP4): 66% | %Inh (PYK2): 2% | %Inh (QSK): 6% | %Inh (RAF1): 15% | %Inh (RET): 76% | %Inh (RIOK1): 32% | %Inh (RIOK2): 11% | %Inh (RIOK3): 32% | %Inh (RIPK1): 6% | %Inh (RIPK2): 75% | %Inh (RIPK4): 23% | %Inh (RIPK5): 4% | %Inh (ROCK1): 10% | %Inh (ROCK2; [1]): 35% | %Inh (ROS1): 0%

CCCCc1nn2ncccc2c1-c1ccnc(Nc2ccc(N3CCN(C)CC3)cc2)n1 [GW684941]
%Inh (PRKD3): 86% | %Inh (PRKG1; [1]): 0% | %Inh (PRKG2): 4% | %Inh (PRKR): 0% | %Inh (PRKX; [1]): 31% | %Inh (PRP4): 36% | %Inh (PYK2): 40% | %Inh (QSK): 43% | %Inh (RAF1): 0% | %Inh (RET): 99.5% | %Inh (RIOK1): 52% | %Inh (RIOK2): 44% | %Inh (RIOK3): 49% | %Inh (RIPK1): 22% | %Inh (RIPK2): 74% | %Inh (RIPK4): 29% | %Inh (RIPK5): 56% | %Inh (ROCK1): 32% | %Inh (ROCK2; [1]): 30% | %Inh (ROS1): 71%

Cl.c1ccc(-c2ccc3c(Nc4ccc5[nH]ccc5c4)ccnc3c2)nc1 [GW440138]
%Inh (PRKD3): 5% | %Inh (PRKG1; [1]): 0% | %Inh (PRKG2): 0% | %Inh (PRKR): 0% | %Inh (PRKX; [1]): 3% | %Inh (PRP4): 77% | %Inh (PYK2): 0% | %Inh (QSK): 0% | %Inh (RAF1): 40% | %Inh (RET): 96.9% | %Inh (RIOK1): 4% | %Inh (RIOK2): 0% | %Inh (RIOK3): 0% | %Inh (RIPK1): 0% | %Inh (RIPK2): 78% | %Inh (RIPK4): 19% | %Inh (RIPK5): 0% | %Inh (ROCK1): 23% | %Inh (ROCK2; [1]): 43% | %Inh (ROS1): 0%

COc1cc2c(cc1OCCN1CCNCC1)ncc1c3ccc(C#N)cc3[nH]c21
%Inh (PRKD3): 0% | %Inh (PRKG1; [1]): 0% | %Inh (PRKG2): 7% | %Inh (PRKR): 9% | %Inh (PRKX; [1]): 34% | %Inh (PRP4): 38% | %Inh (PYK2): 0% | %Inh (QSK): 52% | %Inh (RAF1): 29% | %Inh (RET): 35% | %Inh (RIOK1): 82% | %Inh (RIOK2): 12% | %Inh (RIOK3): 93.9% | %Inh (RIPK1): 0% | %Inh (RIPK2): 16% | %Inh (RIPK4): 41% | %Inh (RIPK5): 28% | %Inh (ROCK1): 99.2% | %Inh (ROCK2; [1]): 99.7% | %Inh (ROS1): 0%
